Source: PubChem (National Center for Advancing Translational Sciences (NCATS))
Sampled rows, rich in hits. Any-hit rate of the full collection: about 21%.
SARS PLpro yeast: inhibitors of SARS-CoV papain-like protease in yeast; S. cerevisiae expressing SARS-CoV PLpro, growth rescue; 330,000 compounds, 0.19% hits; Potency, µM (highest dose often 32.9 µM), for inactives: top-dose activity, positive = growth rescue, usual class: activators; also: potency is read from the fitted curve at half-maximal effect; 0% is about no effect; nearly all actives have a fitted effect of over 55% in size
Pf growth 48h: inhibits P. falciparum growth in the first generation, 48 h; AID 504832; Potency, µM (highest dose often 28.7 µM), for inactives: at the top dose activity change, negative = inhibition, most hits filed as inhibitors; P. falciparum luciferase growth in erythrocytes, 48 h; 310,000 compounds, 5.9% hits; active = well fitted inhibition curve with a large enough effect; inconclusive = small, poorly fitted or top-dose-only effect, or another doubt; inactive = no such curve, though single readings can be large or run the other way; also: potency is read from the fitted curve at half-maximal effect; % is scaled to controls: 0 for no effect and ±100 for the full control effect
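Compounds are pin-transferred into medium, infected erythrocytes (2% hematocrit, 0.1% parasitemia final) are added, and plates sit one parasite generation at 37 C in 5% CO2. Detection reagent is then added and luminescence measured.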
NS1 function inh: influenza NS1 inhibition | 270,000 compounds, 0.4% hits | AID 2326 | Potency, µM (doses to about 46.1 µM), inactives show at the highest dose activity, positive = more growth; also: potency is read from the fitted curve at half-maximal effect; actives are rising curves; nearly all actives have a fitted effect of over 50% in size
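In this qHTS, NS1 from influenza A is expressed in budding yeast, where it slows growth. Cells are switched from glucose to 2% galactose medium (pH 6.0, -URA), treated with compound, and growth recovery is read at OD600.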
Pf growth 96h: inhibits malaria parasite growth, 96 h | P. falciparum luciferase reporter growth, 96 h | Potency, µM (titrated, usually from 28.7 µM), for inactives: at the highest dose activity change, negative = inhibition, most hits filed as inhibitors | 320,000 compounds, 6.9% hits; active = well fitted inhibition curve with a large enough effect; inconclusive = small, poorly fitted or top-dose-only effect, or another doubt; inactive = no such curve, though single readings can be large or run the other way; also: potency is read from the fitted curve at half-maximal effect; % is scaled to controls: 0 for no effect and ±100 for the full control effect
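96 h incubation, 37 C, 5% CO2, of luciferase-reporter P. falciparum-infected RBCs (2% hematocrit, 0.05% parasitemia final) with test compounds; endpoint luminescence.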
Cycloheximide cs: counter-screen hit for Shiga toxin inhibitors, cycloheximide | AID 2314 | 300,000 compounds, 12% hits | cell reporter, cycloheximide protein synthesis inhibition counterscreen | max response, %; in the data active = max response mostly above about 13%, no sharp cut-off; inactive = mostly below about 14%; also: read at 38.3 µM for the half of the compounds with a filed dose; 0% is about no effect
Shiga toxin inh: Shiga toxin inhibition; Vero cells, Shiga toxin protein synthesis inhibition reporter; inhibition, % at 38.7 µM; 290,000 compounds, 9.2% hits; AID 2315; in the data active = inhibition mostly above about 28%, no sharp cut-off; inactive = mostly below about 43%; also: 0% is about no effect
* = called active by the depositor; i = inactive; ? = inconclusive; . = no result given; + = active, no number. Unless noted, calls follow the shape of the full dose curve.

SMILES	SARS PLpro yeast	Pf growth 48h	NS1 function inh	Pf growth 96h	Cycloheximide cs	Shiga toxin inh
COc1ccccc1NC(=O)CCNS(=O)(=O)c1ccc2c(c1)CC(C)N2C(=O)C1CC1 (stereo not drawn)	-7.6%	-7.5%	1.4%	?	6.9	-15.5
COc1cc(Cl)ccc1OCc1cc(C(=O)N(C)C2CCOC2)no1 (stereo not drawn)	-6.9%	9.5%	4.9%	?	37.0*	59.7*
Cc1cc(C(=O)N/N=C2\CCCC(=O)C2)c(C)o1	4.3%	5.3%	.	28.3%	.	.
CCOC(=O)N1CCN(C(=O)CCn2c(=O)[nH]c3ccsc3c2=O)CC1	-1.9%	1.9%	.	?	-6.2	9.7
COc1cccc(OCc2cc(C(=O)N(C)C3CC(C)(C)NC(C)(C)C3)no2)c1	0.8%	?	-13.1%	0.0%	-1.8	27.0
CCOC(=O)Cn1ccc(NC(=O)COc2ccc(F)cc2F)n1	-4.1%	17.2%	-1.6%	36.3%	-3.8	-5.3
COc1ccccc1CN1CC(C(=O)NCc2cnn(C)c2)CCC1=O (stereo not drawn)	-1.3%	9.5%	10.6%	6.57µM*	-0.3	-27.9
Cc1ccc(OC(C)C(=O)N(C)Cc2ccccc2)c([N+](=O)[O-])n1 (stereo not drawn)	-3.8%	12.7%	-11.5%	-25.9%	-3.4	-6.4
CCc1ccc(NC(=O)c2n[nH]c(=O)c3ccccc23)cc1	-0.5%	197.7%	-0.5%	90.7%	36.0*	79.4*
CCOC(=O)c1c(NC(=O)COc2ccccc2F)sc2c1CC(C)(C)NC2(C)C	-10.2%	11.7µM*	.	?	.	.
N#CC1=C(SCC(=O)NC2CC2)NC(=O)C(C#N)C12CCCCC2 (stereo not drawn)	6.6%	11.3%	-1.1%	.	-0.5	9.5
Cc1ccc(NC(=S)Nc2cccc3cnccc23)c(C)c1	0.3%	-7.6%	.	0.6%	15.2	24.0
NC(Cc1ccccc1)C(=O)N1CCCCC1 (stereo not drawn)	0.5%	4.2%	3.8%	-38.3%	4.7	12.8
COc1ccc(-c2c(NC(=O)c3ccco3)oc3c(C)cccc3c2=O)cc1	0.2%	-16.6%	-38.1%	-15.0%	8.8	-2.8
CCOc1ccc(OCc2cccc(C(=O)N/N=C/c3cccnc3)c2)cc1	7.6%	254.4%	7.3%	234.0%	88.3*	165.8*
CCCOc1ccc(N2C(=O)CC(NCc3cccs3)C2=O)cc1 (stereo not drawn)	-20.6%	-0.8%	-6.1%	5.22µM*	-2.8	11.3
CCOC(=O)C1=C(COC(=O)c2nc(Cl)ccc2Cl)NC(=O)NC1C (stereo not drawn)	-0.7%	26.4%	.	-1.0%	.	.
Cc1ccc2[nH]c3ccccc3c(=O)c2c1	-10.9%	.	-98.3%	34.2%	28.0*	48.5*
CC(=O)Nc1ccc(N/C=C/C(=O)c2ccc(C)o2)cc1	-5.4%	34.1%	-65.0%	.	22.2*	70.6*
CC(O)CNCCCOc1ccccc1OCc1ccccc1 (stereo not drawn)	-0.3%	?	0.2%	28.2%	-0.2	-17.5
C=CCSc1nc2c(N)ncnc2n1[C@@H]1O[C@H](CO)[C@@H](O)[C@@H]1O	.	.	-0.3%	.	.	.
Cc1ccc2[nH]c(-c3ccc(F)cc3F)cc(=O)c2c1	.	.	.	.	32.2*	+
NC(=O)COC(=O)c1ccc(Oc2ccccc2)cc1	4.1%	0.1%	-60.1%	.	27.8*	34.4
O=C(/C=C/c1ccccc1)c1ccc(NC2=NCCCS2)cc1	-23.8%	27.0%	-24.2%	-23.8%	25.8*	30.0*
O=C(CCN1C(=O)c2ccccc2C1=O)Nc1ccc(-c2nc3ccccc3o2)cc1	11.9%	16.0%	-7.9%	.	18.5*	82.8*
CCc1n[nH]c(=S)n1/N=C/c1cc(Br)c(OC)cc1OC	15.4%	-4.1%	11.3%	-23.3%	-4.1	-7.3
CCOc1ccc2[nH]c(=O)c(CN(Cc3cccs3)C(CC)c3nnnn3C(C)(C)CC)cc2c1 (stereo not drawn)	1.7%	0.928µM*	3.9%	.	-2.7	-9.0
O=C(c1ccc(S(=O)(=O)Nc2ccccc2)cc1)N1CCCCCCC1	-0.8%	11.6%	3.6%	?	-2.8	-16.5
O=S(=O)(Nc1ccc2c(c1)nc1n2CCN(Cc2ccccc2)C1)c1ccc(Cl)cc1	1.4%	9.28µM*	8.3%	38.4%	-2.6	-5.0
